SMILES strings stand for the structures. Where “and” joins values, the source holds several entries; their conditions need not be identical. Identical values can stand only once. Inconclusive results are not listed. Entries that show only a call come without a potency. Calls of active or inactive are those of the source. The call rests on the fitted dose curve; in most records, active means well fitted curve in the direction sought with a large enough effect in the repeat runs; inconclusive means weak or mixed curves; inactive means no such curve, though single readings can be large; an effect the other way counts as inactive or inconclusive.
Potency means the concentration at half of the fitted maximal effect.

The first experiment is described as follows: qHTS RealTime-Glo MT Cell Viability Assay in HEK293 cells - 8 hour (AID 1224887). Further: nearly all actives have a fitted effect of over 50% in size. On activity change, negative = cytotoxicity: top concentration of the series differs between compounds. The conditions noted are these: RealTime-Glo luminescence; series mostly up to 76.8 µM. The essentials: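 Tox21 screen in HEK293 using RealTime-Glo MT chemistry, with cells and reagent co-dispensed. Luminescence proportional to viable cell number was captured at intervals during 40 h compound exposure at 37 C.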
(qHTS replaces the single test concentration by a dilution series.)
For `N#CC(Cl)Cl`, the Potency result is “inactive”.

Consider `c1cc[c]([Sb]([c]2ccccc2)[c]2ccccc2)cc1`, for which the Potency result is “inactive”.

Regarding `Clc1ccc(COC(Cn2ccnc2)c2ccc(Cl)cc2Cl)cc1` (stereo unspecified), the Potency is 20.4 µM (active) and 21.8 µM (active).

For `Cc1cc(C)c(C2=C(OC(=O)CC(C)(C)C)C3(CCCC3)OC2=O)c(C)c1`, the Potency entry is “inactive”.

In the case of `CC(=O)[O-].CC(=O)[O-].[Hg+2]`, the Potency was 2.19 µM (active).

On to `NC(=O)CCl`, for which the Potency result is “inactive”.

As for `CCC(C)c1cc(C(C)(C)C)cc(-n2nc3ccccc3n2)c1O` (stereo unspecified), the Potency entry is “inactive”.

Take `CCOc1cc(C(C)(C)C)ccc1C1COC(c2c(F)cccc2F)=N1` (stereo unspecified): the Potency result was “inactive”.

`NC(=O)c1ccc(N)nc1`: the Potency result was “inactive”.

On to `Cc1cc(SCc2sc(-c3ccc(C(F)(F)F)c(F)c3)nc2C)ccc1OCC(=O)O`, for which the Potency entry is “inactive”.

Take `COc1ccc(OC)c(CC(C)N)c1` (stereo unspecified): the Potency entry was “inactive”.

Turning to `Cc1cc(C(F)(C(F)(F)F)C(F)(F)F)ccc1NC(=O)c1cccc(I)c1C(=O)NC(C)(C)CS(C)(=O)=O`, the Potency entry is “inactive”.

Take `[Cd+2].[Cl-].[Cl-]`: the Potency entry is “inactive”.

In the case of `CCOP(=S)(OCC)SCCS(=O)(=O)CC`, the Potency entry was “inactive”.

In the case of `CC(C)(COCC1CO1)COCC1CO1` (stereo unspecified), the Potency result is “inactive”.

Turning to `C=COCCCl`, the Potency entry was “inactive”.

Take `Cc1ccc(C(=O)Cl)cc1`: the Potency entry was “inactive”.

`CCCCCCCCCBr`: the Potency result was “inactive”.

For the compound `CC(=O)Nc1ccc2c(c1)Cc1ccccc1-2`, the Potency entry was “inactive”.

`[CH3][Hg][Cl]`: the Potency was 6.9 µM (active).

With `Nc1ccc([N+](=O)[O-])cc1Cl`, the Potency entry is “inactive”.

`CCCCN(CCCC)C(=S)[S-].CCCCN(CCCC)C(=S)[S-].[Zn+2]`: the Potency was 15.5 µM (active).

Take `CCOCCOC(C)=O`: the Potency entry was “inactive”.

On to `[Cl][Sn]([c]1ccccc1)([c]1ccccc1)[c]1ccccc1`, for which the Potency is 0.737 µM (active).

Turning to `N#CSCSC#N`, the Potency was 22.4 µM (active) and 21.7 µM (active).

With `ClC(Cl)=C(Cl)Cl`, the Potency result was “inactive”.

With `C[As+](C)(C)CC(=O)[O-]`, the Potency result is “inactive”.

As to `COP(N)(=S)OC`, the Potency entry is “inactive”.

For the compound `ClC1=C(Cl)[C@]2(Cl)[C@@H]3[C@@H](Cl)[C@@H](Cl)C[C@@H]3[C@@]1(Cl)C2(Cl)Cl`, the Potency entry is “inactive”.

On to `FC(Cl)(Cl)Cl`, for which the Potency result is “inactive”.

With `Cl/C=C\CCl`, the Potency result was “inactive”.

A short description of another experiment: A CellTox Green Cytotoxicity Assay to monitor cytotoxicity in HEK293 cells - 16 hour (AID 1224888). Further: nearly all actives have a fitted effect of over 35% in size. The conditions noted are these: CellTox Green fluorescence; series mostly up to 76.8 µM. The procedure, abridged: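 Seeding of HEK293 cells together with cytotoxicity dye preceded a 5 h incubation at 37 C/5% CO2. Test compounds in DMSO were then added and fluorescence monitored across 40 h.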
`CCN(CC)C(=S)[S-].CCN(CC)C(=S)[S-].[Zn+2]`: the Potency result was “inactive”.

As to `N#CC(Cl)Cl`, the Potency result is “inactive”.

As for `CN(C)C(=S)[S-].CN(C)C(=S)[S-].[Cu+2]`, the Potency is 2.38 µM (active).

Take `c1cc[c]([Sb]([c]2ccccc2)[c]2ccccc2)cc1`: the Potency result was “inactive”.

`Cc1cc(C)c(C2=C(OC(=O)CC(C)(C)C)C3(CCCC3)OC2=O)c(C)c1`: the Potency entry is “inactive”.

Take `CC(=O)[O-].CC(=O)[O-].[Hg+2]`: the Potency was 24.5 µM (active).

Consider `NC(=O)CCl`, for which the Potency result is “inactive”.

In the case of `CCC(C)c1cc(C(C)(C)C)cc(-n2nc3ccccc3n2)c1O` (stereo unspecified), the Potency entry was “inactive”.

For `CCOc1cc(C(C)(C)C)ccc1C1COC(c2c(F)cccc2F)=N1` (stereo unspecified), the Potency entry was “inactive”.

Take `NC(=O)c1ccc(N)nc1`: the Potency entry was “inactive”.

Consider `Cc1cc(SCc2sc(-c3ccc(C(F)(F)F)c(F)c3)nc2C)ccc1OCC(=O)O`, for which the Potency entry is “inactive”.

For the compound `COc1ccc(OC)c(CC(C)N)c1` (stereo unspecified), the Potency entry is “inactive”.

With `Cc1cc(C(F)(C(F)(F)F)C(F)(F)F)ccc1NC(=O)c1cccc(I)c1C(=O)NC(C)(C)CS(C)(=O)=O`, the Potency result was “inactive”.

With `[Cd+2].[Cl-].[Cl-]`, the Potency result is “inactive”.

Take `CC(C)(COCC1CO1)COCC1CO1` (stereo unspecified): the Potency result was “inactive”.

As for `C=COCCCl`, the Potency entry was “inactive”.

As to `CCCCCCCCCBr`, the Potency result is “inactive”.

Take `CC(=O)Nc1ccc2c(c1)Cc1ccccc1-2`: the Potency result is “inactive”.

Consider `CC(C)N1C(=O)N(c2ccccc2)CSC1=NC(C)(C)C`, for which the Potency entry is “inactive”.

For the compound `C=CC(=O)OCC(COC(=O)C=C)(COC(=O)C=C)COC(=O)C=C`, the Potency result was “inactive”.

Regarding `O=C(CCl)C(Cl)Cl`, the Potency result is “inactive”.

As to `CCCCN(CCCC)C(=S)[S-].CCCCN(CCCC)C(=S)[S-].[Zn+2]`, the Potency entry was “inactive”.

Turning to `CCOCCOC(C)=O`, the Potency result is “inactive”.

As to `[Cl][Sn]([c]1ccccc1)([c]1ccccc1)[c]1ccccc1`, the Potency was 2.33 µM (active).

Regarding `CCCCCCCCCCCCCCCC[N+](C)(C)C`, the Potency is 23.7 µM (active) and 49 µM (active) and 19 µM (active).

With `C[C@]12Cc3nonc3C[C@@H]1CC[C@@H]1[C@@H]2CC[C@@]2(C)[C@H]1CC[C@]2(C)O`, the Potency result is “inactive”.

For the compound `C[As+](C)(C)CC(=O)[O-]`, the Potency entry was “inactive”.

Regarding `FC(Cl)(Cl)Cl`, the Potency result is “inactive”.

A further experiment in a line: qHTS RealTime-Glo MT Cell Viability Assay in HepG2 cells - 0 hour (AID 1224889). Further: nearly all actives have a fitted effect of over 50% in size. The conditions noted are these: RealTime-Glo luminescence; series mostly up to 76.8 µM. The procedure, abridged:
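Cells + NanoLuc/prosubstrate dispensed (600 cells/well) → 5 h at 37 C/5% CO2 → compounds in DMSO transferred → 40 h incubation at 37 C, luminescence read at 0, 8, 16, 24, 32, 40 h.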
With `CCN(CC)C(=S)[S-].CCN(CC)C(=S)[S-].[Zn+2]`, the Potency result is “inactive”.

`N#CC(Cl)Cl`: the Potency entry is “inactive”.

In the case of `CN(C)C(=S)[S-].CN(C)C(=S)[S-].[Cu+2]`, the activity change, negative = cytotoxicity was -22.4% [at 15.8 µM] (inactive).

Turning to `c1cc[c]([Sb]([c]2ccccc2)[c]2ccccc2)cc1`, the Potency entry is “inactive”.

Consider `Clc1ccc(COC(Cn2ccnc2)c2ccc(Cl)cc2Cl)cc1` (stereo unspecified), for which the Potency result is “inactive”.

Turning to `Cc1cc(C)c(C2=C(OC(=O)CC(C)(C)C)C3(CCCC3)OC2=O)c(C)c1`, the Potency result was “inactive”.

For the compound `CC(=O)[O-].CC(=O)[O-].[Hg+2]`, the Potency is 30.9 µM (active).

As to `NC(=O)CCl`, the Potency result was “inactive”.

For the compound `CCC(C)c1cc(C(C)(C)C)cc(-n2nc3ccccc3n2)c1O` (stereo unspecified), the Potency entry was “inactive”.

With `CCOc1cc(C(C)(C)C)ccc1C1COC(c2c(F)cccc2F)=N1` (stereo unspecified), the Potency entry was “inactive”.

As for `NC(=O)c1ccc(N)nc1`, the Potency entry was “inactive”.

For the compound `Cc1cc(SCc2sc(-c3ccc(C(F)(F)F)c(F)c3)nc2C)ccc1OCC(=O)O`, the Potency result was “inactive”.

For `COc1ccc(OC)c(CC(C)N)c1` (stereo unspecified), the Potency result was “inactive”.

Consider `Cc1cc(C(F)(C(F)(F)F)C(F)(F)F)ccc1NC(=O)c1cccc(I)c1C(=O)NC(C)(C)CS(C)(=O)=O`, for which the Potency result was “inactive”.

As for `[Cd+2].[Cl-].[Cl-]`, the Potency result is “inactive”.

For `CC(C)(COCC1CO1)COCC1CO1` (stereo unspecified), the Potency entry was “inactive”.

With `C=COCCCl`, the Potency result was “inactive”.

For `Cc1ccc(C(=O)Cl)cc1`, the Potency entry was “inactive”.

As for `CCCCCCCCCBr`, the Potency entry was “inactive”.

With `CC(=O)Nc1ccc2c(c1)Cc1ccccc1-2`, the Potency entry is “inactive”.

Take `CC(C)N1C(=O)N(c2ccccc2)CSC1=NC(C)(C)C`: the Potency entry is “inactive”.

As for `C=CC(=O)OCC(COC(=O)C=C)(COC(=O)C=C)COC(=O)C=C`, the Potency entry was “inactive”.

For `[CH3][Hg][Cl]`, the Potency entry was “inactive”.

`Nc1ccc([N+](=O)[O-])cc1Cl`: the Potency result was “inactive”.

As to `O=C(CCl)C(Cl)Cl`, the Potency result is “inactive”.

Turning to `CCCCN(CCCC)C(=S)[S-].CCCCN(CCCC)C(=S)[S-].[Zn+2]`, the Potency entry was “inactive”.

As to `CCOCCOC(C)=O`, the Potency result was “inactive”.

With `[Cl][Sn]([c]1ccccc1)([c]1ccccc1)[c]1ccccc1`, the activity change, negative = cytotoxicity is 2.43% [at 15.8 µM] (inactive).

On to `CCCCCCCCCCCCCCCC[N+](C)(C)C`, for which the Potency entry is “inactive”.

For `N#CSCSC#N`, the Potency entry is “inactive”.

Take `C[C@]12Cc3nonc3C[C@@H]1CC[C@@H]1[C@@H]2CC[C@@]2(C)[C@H]1CC[C@]2(C)O`: the Potency entry was “inactive”.

`ClC(Cl)=C(Cl)Cl`: the Potency entry is “inactive”.

With `C[As+](C)(C)CC(=O)[O-]`, the Potency entry was “inactive”.

On to `COP(N)(=S)OC`, for which the Potency result is “inactive”.

On to `ClC1=C(Cl)[C@]2(Cl)[C@@H]3[C@@H](Cl)[C@@H](Cl)C[C@@H]3[C@@]1(Cl)C2(Cl)Cl`, for which the Potency result was “inactive”.

For `FC(Cl)(Cl)Cl`, the Potency result was “inactive”.

For the compound `Cl/C=C\CCl`, the Potency entry was “inactive”.

The values are drawn from PubChem BioAssay (Tox21).
